# G9a block: qHTS Assay for Inhibitors of Histone Lysine Methyltransferase G9a; Histone-lysine N-methyltransferase EHMT2 (Homo sapiens), Q96KQ7; G9a H3K9 monomethylation, AlphaScreen, 2 h; Potency, µM (top dose mostly 102 µM), for inactives: at the top dose activity, negative = inhibition, most hits filed as inhibitors; hit rate 8.8% among 350,000; AID 504332, 2011; also: % is scaled to controls: 0 for no effect and ±100 for the full control effect; nearly all actives have a fitted effect of over 75% in size
#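 G9a (20 nM) preincubated 15 min RT with compounds, then 500 nM biotinylated H3K9 peptide and 20 uM SAM added; 2 h RT reaction. Monomethyl-H3K9 product detected by AlphaScreen with anti-H3K9me1 antibody, streptavidin donor and anti-rabbit IgG acceptor beads.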
# Sfp PPTase inh: qHTS Assay for Inhibitors of Bacillus subtilis Sfp phosphopantetheinyl transferase (PPTase). 4'-phosphopantetheinyl transferase ffp (Bacillus subtilis), Q9F4F7. Potency, µM, without a hit: largest response in the series, negative = inhibition, actives largely listed as inhibitors. Biochemical Sfp PPTase activity, qHTS. hit rate 3.5% among 310,000;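 also: the enzyme is Sfp with the accession as filed and its product quenches rhodamine fluorescence; 0% = enzyme reaction without inhibitor and -100% = no enzyme wells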
#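 Buffer: 50 mM Hepes-Na pH 7.6, 10 mM MgCl2, 0.01% Nonidet P-40, 0.01% BSA. Enzyme 15 nM, pre-exposed to compound 15 min; substrates then added and fluorescence change tracked over 30 min.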
# BAZ2B inh: qHTS Assay for Inhibitors of BAZ2B | Bromodomain adjacent to zinc finger domain protein 2B (Homo sapiens), Q9UIF8 | AlphaScreen BAZ2B-H3K14Ac peptide displacement | Potency, µM (doses to about 114 µM), inactives show at the highest dose activity change, negative = inhibition, usual class: inhibitors | hit rate 4.4% among 360,000; also: % is scaled to controls: 0 for no effect and ±100 for the full control effect; nearly all actives have a fitted effect of over 60% in size
#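 AlphaScreen luminescence quantifies BAZ2B engagement of H3K14Ac peptide; the protein and biotinylated peptide are both at 50 nM final, buffer PBS pH 7.4 with 0.01% Tween-20, all steps at room temperature.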
# JMJD2A Tudor: qHTS Assay for Inhibitors of JMJD2A-Tudor Domain; Lysine-specific demethylase 4A (Homo sapiens), O75164; AlphaScreen JMJD2A-Tudor / H3K4me3 peptide binding; Potency, µM (highest dose often 114 µM), without a hit: top-dose activity change, negative = inhibition, hits mostly inhibitors; hit rate 4.4% among 390,000; also: % is scaled to controls: 0 for no effect and ±100 for the full control effect; nearly all actives have a fitted effect of over 50% in size
# HP1b binding inh: HTS for Inhibitors of HP1-beta Chromodomain Interactions with Methylated Histone Tails; Chromobox protein homolog 1 (Homo sapiens), P83916; AlphaScreen HP1-beta / biotin-H3K9me3 peptide binding; Potency, µM (titrated, usually from 114 µM), for inactives: at the top dose activity change, negative = inhibition, most hits filed as inhibitors; hit rate 0.56% among 390,000; also: nearly all actives have a fitted effect of over 70% in size
#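 Compound inhibition of the preformed complex between 50 nM HP1-beta and 50 nM biotinylated H3K9me3 peptide was read by AlphaScreen. Buffer was PBS pH 7.4 with 0.01% Tween-20. Incubations ran 30 min at room temperature, with 10 ug/mL donor/acceptor beads.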
# L3MBTL1 block: qHTS Assay for the Inhibitors of L3MBTL1. hit rate 0.66% among 230,000. AlphaScreen L3MBTL1–H3K9me1 peptide binding. Potency, µM (series often up to 57.1 µM), inactives show at the top dose activity, negative = inhibition, most hits filed as inhibitors; also: % is scaled to controls: 0 for no effect and ±100 for the full control effect; nearly all actives have a fitted effect of over 60% in size
# Target sequence (Q9Y468 whole entry, looked up): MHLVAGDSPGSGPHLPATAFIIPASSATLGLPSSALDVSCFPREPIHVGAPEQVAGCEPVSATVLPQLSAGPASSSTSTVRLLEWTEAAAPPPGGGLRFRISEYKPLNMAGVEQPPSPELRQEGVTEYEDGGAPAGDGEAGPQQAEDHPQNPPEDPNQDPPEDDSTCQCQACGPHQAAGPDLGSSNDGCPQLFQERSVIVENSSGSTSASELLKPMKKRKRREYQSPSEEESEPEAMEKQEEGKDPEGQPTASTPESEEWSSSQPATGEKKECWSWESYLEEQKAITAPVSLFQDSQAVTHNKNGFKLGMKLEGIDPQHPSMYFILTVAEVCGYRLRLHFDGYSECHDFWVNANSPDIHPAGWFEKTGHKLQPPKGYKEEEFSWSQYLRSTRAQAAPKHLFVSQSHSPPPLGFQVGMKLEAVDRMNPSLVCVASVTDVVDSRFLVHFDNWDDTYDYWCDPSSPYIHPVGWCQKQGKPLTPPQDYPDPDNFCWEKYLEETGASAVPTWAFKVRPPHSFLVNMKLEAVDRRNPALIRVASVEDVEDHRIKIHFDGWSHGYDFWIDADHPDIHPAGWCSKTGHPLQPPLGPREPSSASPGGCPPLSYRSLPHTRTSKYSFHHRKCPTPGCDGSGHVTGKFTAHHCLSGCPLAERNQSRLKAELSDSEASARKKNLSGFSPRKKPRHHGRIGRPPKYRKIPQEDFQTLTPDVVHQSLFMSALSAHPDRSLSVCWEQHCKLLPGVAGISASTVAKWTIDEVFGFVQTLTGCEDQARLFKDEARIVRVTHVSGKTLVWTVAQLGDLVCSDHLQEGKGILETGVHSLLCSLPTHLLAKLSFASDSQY
#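 AlphaScreen assay: L3MBTL1 (50 nM final) was preincubated 30 min at room temperature with biotinylated H3(1-15)K9me1 peptide (75 nM final), then 30 min with library compounds; streptavidin donor and nickel chelate acceptor beads (10 ug/mL final) added, 30 min dark.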
# * = called active by the depositor; ? = inconclusive; / = not tested or not shown; ! = a repeat was not active; [ ] = dose if it differs, or a comment. An excerpt weighted towards active compounds, which were near 12% of everything screened. Calls follow the shape of the dose curve; as a rule, active = well fitted curve in the direction sought with a large enough effect; inconclusive = small, poorly fitted or top-dose-only effect, or another doubt; inactive = no such curve, though single readings can be large; an effect the other way counts as inactive or inconclusive. Potency is read from the fitted curve at half-maximal effect.
SMILES,G9a block,Sfp PPTase inh,BAZ2B inh,JMJD2A Tudor,HP1b binding inh,L3MBTL1 block
CCC12CCCN3CCC4(c5ccc(OC)c(O)c5N(C(C)=O)C4CC1)C32 (stereo not drawn),/,12%,/,/,/,/
O=C(c1ccco1)N1CCC[C@@]2(CCN(Cc3ccncc3)C2)C1,7%[12.7 µM],?,/,/,/,/
CN(C)c1ccc(C=C2C=CC=C2)cc1,/,/,/,18µM*,22µM*,/
O=C1NC(=O)C(=Cc2c(Cl)cccc2Cl)C(=O)N1,/,/,/,-6%,47%,/
C(=NC1CCCCC1)c1c[nH]c2ccccc12,/,/,/,?,18%,/
CCCN(CCC)c1c([N+](=O)[O-])cc(S(N)(=O)=O)cc1[N+](=O)[O-],/,14%,/,/,/,/
O=c1[nH]c2ccccc2o1,-45%,-4%,-4%,32µM*,22%,1%
COc1cc(-c2ccc(-[n+]3nc(-c4ccccc4)nn3-c3ccc([N+](=O)[O-])cc3)c(OC)c2)ccc1-[n+]1nc(-c2ccccc2)nn1-c1ccc([N+](=O)[O-])cc1,?,8%,/,/,/,/
COC(=O)C1=C(C)N(Cc2ccco2)C(=O)/C1=C\c1ccc(N(C)C)cc1,?,-18%,?,16µM*,-73%,-24%
O=C(N=Nc1c(O)[nH]c(=O)[nH]c1=O)C1COc2ccccc2O1 (stereo not drawn),45µM*,?,-5%,-3%,29%,7%
CCN(CC)C(=O)N[C@H]1C=C2c3cccc4[nH]cc(c34)C[C@@H]2N(C)C1,?,4%,/,/,/,/
CCN1C[C@@]2(COC(=O)c3ccccc3N3C(=O)CC(C)C3=O)CC[C@H](OC)[C@]34C5C[C@@H]6[C@@H](OC)C[C@@](O)(C5[C@H]6OC)[C@@](O)(C13)[C@@H](OC)C24 (stereo partly drawn),/,16%,/,/,/,/
CCC[C@@H]1CC2=CC(=O)CC[C@]2(C)[C@@H]2CC[C@@]3(C)[C@H](CC[C@]3(O)CCC(=O)O)[C@H]12,/,35%,/,/,/,/
CN1[C@H]2CC(=O)C[C@@H]1[C@@H](O)C2,1%[21.5 µM],?,/,/,/,/
COC(=O)[C@@]1(O)C[C@@H]2O[C@@]1(C)n1c3ccccc3c3c4c(c5c6ccccc6n2c5c31)C(=O)NC4,/,-3%,/,/,/,/
CN1CCc2nc(CO)c(CO)cc2C1,/,4%,/,/,/,/
C=C(C)[C@H]1C2C(=O)O[C@H]1[C@H]1OC(=O)[C@@]34O[C@@H]3C[C@]2(O)[C@@]14C,-3%[59 µM],16%,/,/,/,/
C/C=C1/C2C=C(C)CC1(N)c1ccc(=O)[nH]c1C2 (stereo not drawn),32%[59 µM],7%,/,/,/,/
C=CCN1CC[C@@]23c4c5ccc(O)c4O[C@H]2/C(=N\N=C2/CC[C@@]4(O)[C@H]6Cc7ccc(O)c8c7[C@@]4(CCN6CC=C)[C@@H]2O8)CC[C@]3(O)[C@@H]1C5,/,-10%,/,/,/,/
Cc1ccc2cc(C=C(C#N)C#N)c(Cl)nc2c1,?,56µM*,-28%,-34%,-8%,-2%
Oc1cc2c(cc1CN1CCN(c3ccc(F)cc3)CC1)OCO2,8.9µM*,8%,?,?,-10%,/
O=C1NC(=O)N(CCc2ccc(F)cc2)C(=O)/C1=C\C=C\c1ccccc1,?,-7%,-24%,-29%,23%,/
CCN1C(=O)N(CC)C(=O)C2(Cc3ccccc3N3CCN(c4ccccc4)CC32)C1=O (stereo not drawn),2µM*,71µM*,?,-22%,42%,-12%
COc1ccc2cc1Oc1ccc(cc1)C[C@H]1c3cc(c(OC)cc3CCN1C)Oc1c(OC)c(OC)cc3c1[C@@H](C2)N(C)CC3,24%[2.33 µM],-2%,?,?,1%,-1%
O=C(Nc1ccc(Br)cc1)c1cc(Br)cc(Br)c1O,3%[59 µM],-2%,/,/,/,/
SMILES,G9a block,Sfp PPTase inh,BAZ2B inh,JMJD2A Tudor,HP1b binding inh,L3MBTL1 block
NC(N)=NN=C(/C=C/c1ccc([N+](=O)[O-])o1)/C=C/c1ccc([N+](=O)[O-])o1,?,50µM*,/,/,/,/
O=C1NC(=O)C(=Cc2coc3ccc(O)cc3c2=O)C(=O)N1,/,13µM*,?,-18%,13%,-16%
O=C1CC(O)(CF)CCO1 (stereo not drawn),/,6%,/,/,/,/
Oc1ccc2[nH]cc(CCCCN3CC=C(c4ccccc4)CC3)c2c1,?,4%,/,/,/,/
CCOc1cc(C=C2C(=O)NC(=O)NC2=O)ccc1OCC(=O)N1CCOCC1,8.9µM*,?,-5%,-8%,53%,-2%
COc1ccccc1N1CCN(Cc2ccc(Cl)cc2Cl)CC1,22µM*,?,?,22µM*,?,/
NC(=O)c1cccn(Cc2ccc(C(F)(F)F)cc2)c1=O,12%,-1%,-4%,-14%[11.4 µM],62%,/
CN[C@@H](C)[C@H](O)c1ccccc1,0.045µM*,/,/,/,/,/
CCOC(=O)c1ccc2c(c1)n(CCO)c(C)[n+]2CC,35µM*,0%,10%,50µM*,19%,2%
Cc1ccc(C)c(N2CCN(c3ncnc4onc(C)c34)CC2)c1,-9%[59 µM],/,17%[57.1 µM],-6%,53%,/
CCCCC/C=C\C/C=C\C/C=C\C/C=C\CCCC(=O)NCC(=O)O,12µM*!,79µM*!,/,/,/,/
CCN(CC)c1ccc(CNc2nc3ccccc3n2C)cc1,/,-2%,45µM*,?,24%,/
O=C(O)[C@H]1[C@H]2CN[C@H](C(=O)O)[C@H]21,8%[59 µM],?,/,/,/,/
CC(C)c1ccc(CNC(=O)c2ccc(N3CCCC3)c(NC(=O)NCc3ccccc3)c2)cc1,-2%[59 µM],/,?,-23%,12%,/
O=C(/C=C/c1ccc(Cl)cc1)NC(=S)N1C[C@H]2C[C@H](C1)c1cccc(=O)n1C2,18µM*,-14%,-34%,-21%,5%,3%
O=C(Cc1ccccc1)c1ccccn1,/,/,/,3.5µM*,-20%,/
CCOc1ccc(/C=C2/C(=O)NC(=O)N(CCc3ccc(F)cc3)C2=O)cc1,?,?,-26%,-15%,21%,-1%
CC(=O)O[C@H]1[C@H]2[C@@H](OC(=O)Cc3ccccc3)[C@@H](C)C[C@]2(OC(C)=O)C(=O)/C(C)=C/[C@@H]2[C@H](CC[C@@]13CO3)C2(C)C,12%[59 µM],0%,/,/,/,/
